Measured values published in PubChem BioAssay (EPA / NIEHS).
Inconclusive results are not listed. Activity calls are given as the source filed them. The calls were made as follows, unless noted: active = hit-call score of the fitted dose curve at least 0.9, where 1 is the maximum; inactive = score below 0.9.

Legend:
[1] = CCTE_Shafer_MEA_dev_firing_rate_mean: CCTE's Neural Network Formation Assay for Mean Firing Rate, Shafer Lab (AID 2284031)
Method in brief: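 Extracellular spike frequency, AUC over DIV 5–12 recordings, in rat cortical neuron MEA cultures dosed from plating; loss direction vs DMSO.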

[2] = CCTE_Shafer_MEA_dev_per_burst_spike_percent: CCTE's Neural Network Formation Assay for Percent of Spikes in a Burst, Shafer Lab (AID 2284032)
Method in brief: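 Value is trapezoidal AUC over recordings on days 5, 7, 9 and 12 of the well-mean fraction of spikes falling in single-electrode bursts; rat cortical cultures exposed continuously from plating, treatment renewed DIV 5 and 9, fitted downward against DMSO.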

[3] = CCTE_Shafer_MEA_dev_active_electrodes_number: CCTE's Neural Network Formation Assay for Number of Active Electrodes, Shafer Lab (AID 2284040; active = hit-call score of the fitted dose curve at least 0.9, where 1 is the maximum)
Method in brief: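 Developing rat cortical networks on MEAs, exposed DIV 0–12. Value is the AUC of active-electrode counts (≥5 spikes/min) from days 5, 7, 9, 12, relative to DMSO.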

[4] = CCTE_Shafer_MEA_dev_burst_rate: CCTE's Neural Network Formation Assay for Burst Rate, Shafer Lab (AID 2284042)
Method in brief: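 Developmental network assay measuring how 12-day exposure of rat cortical neuron cultures alters bursting on extracellular MEA recordings. Values are AUC of well-mean burst rate across four recording days, relative to DMSO vehicle.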

[5] = CCTE_Shafer_MEA_dev_bursting_electrodes_number: CCTE's Neural Network Formation Assay for Number of Bursting Electrodes, Shafer Lab (AID 2284043; active = hit-call score of the fitted dose curve at least 0.9, where 1 is the maximum)
Method in brief: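 Number of electrodes reaching ≥1 burst every 2 min was recorded at DIV 5, 7, 9 and 12 and collapsed as trapezoidal area under the curve. Cultures were rat cortical neurons on MEA plates, dosed continuously from plating with medium and treatment refreshed on DIV 5 and 9.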

[6] = CCTE_Shafer_MEA_dev_per_burst_interspike_interval: CCTE's Neural Network Formation Assay for Burst Interspike Interval, Shafer Lab (AID 2284044)
Method in brief: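 Neurons from rat cortex plated onto PEI-coated MEA wells with laminin […] at 1.5 x 10^5 cells/well, then treated from day 0. Media and compound fully replaced on DIV 5 and 9. Extracellular spontaneous firing recorded four times; interspike interval per burst summarised as AUC.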

[7] = CCTE_Shafer_MEA_dev_interburst_interval_mean: CCTE's Neural Network Formation Assay for Mean Interburst Interval, Shafer Lab (AID 2284046);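 also: well-mean interburst interval of bursting electrodes as AUC over four recording days; curve fitted for decrease in interburst interval relative to DMSO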
Method in brief: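 Network formation assay in primary rat cortical cultures, exposed from DIV 0 to 12. Mean interburst interval per well, integrated as AUC over four recordings.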

[8] = CCTE_Shafer_MEA_dev_inter_network_spike_interval_mean: CCTE's Neural Network Formation Assay for Mean Inter-network Spike Interval, Shafer Lab (AID 2284047)
Method in brief: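 Compound was given at plating to primary rat cortical neurons and renewed with full medium changes on DIV 5 and 9. Extracellular activity was recorded on days 5, 7, 9, 12; AUC values were fitted for loss relative to DMSO control.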

[9] = CCTE_Shafer_MEA_dev_network_spike_number: CCTE's Neural Network Formation Assay for Number of Network Spikes, Shafer Lab (AID 2284048);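 also: synchronized bursts across electrodes counted on days 5 7 9 12 and integrated as AUC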
Method in brief: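 Number of network spikes (coordinated firing across electrodes) recorded on days 5, 7, 9 and 12 and summarised as area under the curve. Rat cortical cultures on MEA, continuous compound exposure with full medium/treatment exchange at DIV 5 and 9.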

[10] = CCTE_Shafer_MEA_dev_network_spike_peak: CCTE's Neural Network Formation Assay for Mean Number of Electrodes in Network Spike, Shafer Lab (AID 2284049)
Method in brief: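 Rat cortical primary culture, 1.5 x 10^5 cells/well, 48-well MEA (16 electrodes/well). Dosing day 0 through DIV 12, full media/compound exchange DIV 5, 9. AxIS adaptive spike detection; AUC over days 5/7/9/12; loss-of-signal vs DMSO.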

[11] = CCTE_Shafer_MEA_dev_network_spike_duration_std: CCTE's Neural Network Formation Assay for Standard Deviation of Network Spike Duration, Shafer Lab (AID 2284052);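 also: area under curve of spike duration SD across recording days 5 to 12; hits are decreases in network spike duration SD versus DMSO vehicle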
Method in brief: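 Developing networks of rat cortical neurons were exposed over twelve days in vitro on 48-well MEA plates. Trapezoidal AUC of recordings (DIV 5–12) was analysed for signal loss relative to DMSO vehicle.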

[12] = CCTE_Shafer_MEA_dev_per_network_spike_spike_number_mean: CCTE's Neural Network Formation Assay for Mean Number of Spikes in a Network Spike, Shafer Lab (AID 2284053)
Method in brief: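 First, rat cortical cells (1.5 x 10^5/well) were seeded onto MEA wells; second, dosing began at plating and was refreshed on DIV 5 and 9; finally, network-spike spike counts across DIV 5–12 were summarized as AUC.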

[13] = CCTE_Shafer_MEA_dev_per_network_spike_spike_percent: CCTE's Neural Network Formation Assay for Percent of Spikes in a Network Spike, Shafer Lab (AID 2284054)
Method in brief: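 Metric: fraction of spikes falling in a 0.05 s window at network-spike peaks. Recordings were made on days 5, 7, 9 and 12 and collapsed by trapezoidal AUC. Cultures were rat cortical neurons on MEA plates, dosed continuously from plating, re-dosed at media changes.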

[14] = CCTE_Shafer_MEA_dev_LDH: CCTE's Lactate Dehydrogenase Assay for Cytotoxicity in the Neural Network Formation Assay, Shafer Lab (AID 2284068; active = hit-call score of the fitted dose curve at least 0.9, where 1 is the maximum;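 also: exposure for twelve days from plating with re-dosing on DIV 5 and 9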)
Method in brief: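 Developing rat cortical networks on MEA plates are exposed to compound for 12 days from plating. LDH activity is measured spectrophotometrically, with DMSO as baseline.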

[15] = UKN2_HCS_IMR90_neural_migration: University of Konstanz (UKN) Leist Lab Neural Crest Cell Migration Assay in human induced IMR90 Pluripotent Stem Cells (UKN2) (AID 2284204); settings: actives raise or lower the signal
Method in brief: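 High-content imaging of calcein-AM and Hoechst stained cells quantifies migration into a stopper-defined gap after 24 h compound exposure. Neural crest cells from IMR90 iPSC migrated 24 h in EGF/FGF N2-S medium before dosing; DMSO baseline.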

[16] = IUF_NPC1b_proliferation_BrdU_72hr: Leibniz Research Institute for Environmental Medicine (IUF) 72-hour Neural Progenitor Cell Bromodeoxyuridine (BrdU) Proliferation Assay (NPC1b) (AID 2284207)
Method in brief: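 Human fetal cortex-derived (GW 16-19) neural progenitor spheres, 0.25-0.35 mm, one per well in EGF/FGF proliferation medium, exposed to compound for 72 h at 37C, pH 7.2-7.6. BrdU incorporation over the final 16 h read by luminescence ELISA, relative to DMSO.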

[17] = IUF_NPC1a_proliferation_area_72hr: Leibniz Research Institute for Environmental Medicine (IUF) 72-hour Neural Progenitor Cell Proliferation Area Assay (NPC1a) (AID 2284208)
Method in brief: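 Spheres of 0.3 mm are plated singly in growth-factor medium and exposed from day 0. After three days at 37C and 5% CO2, sphere area is measured by phase contrast imaging, with activity referenced to DMSO.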

[18] = IUF_NPC1_viability_72hr: Viability Assessment at 72 hours in the Leibniz Research Institute for Environmental Medicine (IUF) Neural Progenitor Cell Proliferation Assay (NPC1) (AID 2284209)
Method in brief: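 Three-day continuous exposure of human neural progenitor spheres under EGF/FGF-driven proliferation; cell viability scored by alamar blue signal versus DMSO.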

[19] = CCTE_Mundy_HCI_Cortical_Synap_Neur_Matur_NeuriteSpotCountPerNeuriteLength: CCTE's Synaptogenesis and Neurite Maturation Assay in rat cortical cells for Neurite Spot Count per Neurite Length, Mundy Lab (AID 2284210)
Method in brief: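 Synaptophysin spots per unit neurite length, measured by automated imaging of MAP2/synaptophysin/Hoechst-stained neurons. Cultures from rat cortex received chemical at DIV 7 with media change through DIV 12; glial growth arrested by AraC at DIV 5; DMSO baseline.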

[20] = CCTE_Mundy_HCI_Cortical_Synap_Neur_Matur_BPCount: CCTE's Synaptogenesis and Neurite Maturation Assay in rat cortical cells for Branch Point Count, Mundy Lab (AID 2284211)
Method in brief: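 In this multiplexed morphology assay, cortical cells from rat receive chemicals at DIV 7 and are fixed at DIV 12, then immunostained and imaged; branch points are counted, with DMSO as baseline.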

[21] = CCTE_Mundy_HCI_Cortical_NOG_NeuriteCount: CCTE's Neurite Outgrowth Assay in rat cortical cells for Neurite Count, Mundy Lab (AID 2284212);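 also: cells fixed about two days after chemical exposure began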
Method in brief: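 Rat cortical primary cells; compound added 2 h post-plating, 1/10 dilution of working solution. Anti-betaIII-tubulin/AF488 ICC; ArrayScan neurite count vs DMSO.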

Measured: AC50

C[C@@H]1CC[C@@H](C(C)(C)O)[C@H](O)C1
inactive: [1] | [2] | [3] | [4] | [5] | [6] | [7] | [8] | [9] | [10] | [11] | [12] | [13] | [14] | [15] | [17] | [18] | [19] | [20] | [21]
active: [16] 8.23 µM
